From article PMC7862700, “An all-to-all approach to the identification of sequence-specific readers for epigenetic DNA modifications on cytosine”

Columns and labels:
Experiment in all cases: DAPPL (digital affinity profiling via proximity ligation, sequencing); 10 mM Tris-HCl pH 7.5, 50 mM NaCl, 1 mM DTT, 4% glycerol, room temperature, 30 min; GST-TFs on glutathione beads, 16-mer random dsDNA library, 0.1% formaldehyde crosslink after washing; high values mean tight binding
FEV = target: T1, FEV (Homo sapiens, UniProt Q99581 1-238); conditions: protein: recombinant; tags: N-terminal GST; dsDNA, one strand shown
T1 sequence: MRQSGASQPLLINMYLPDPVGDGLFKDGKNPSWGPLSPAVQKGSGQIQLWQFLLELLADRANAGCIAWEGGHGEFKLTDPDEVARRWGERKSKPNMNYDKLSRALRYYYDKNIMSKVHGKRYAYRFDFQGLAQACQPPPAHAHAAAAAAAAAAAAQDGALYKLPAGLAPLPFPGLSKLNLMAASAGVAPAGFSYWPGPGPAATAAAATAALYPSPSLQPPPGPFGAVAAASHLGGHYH
In short: (§1)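 Pools of DNA-barcoded human transcription factors, expressed in yeast as GST fusions on glutathione beads and combined with a tag-only sample, were incubated with 200 nmole of a 16-mer random double-stranded DNA library. Incubation took 30 min at room temperature in Tris/NaCl/DTT/glycerol buffer and was followed by washing, 0.1% formaldehyde crosslinking, proximity ligation (BsaI/T4 ligase, 1 h, 37 °C), PCR amplification and sequencing on an Illumina NextSeq500. Binding signal is the ratio of a hexamer's read frequency for a factor to its frequency for the tag-only sample.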

ETV5 = ETV5 (Homo sapiens, UniProt P41161 1-510); conditions: protein: recombinant; tags: N-terminal GST; dsDNA, one strand shown
In short: as §1

HSF1 = HSF1 (Homo sapiens, UniProt Q00613 1-529); conditions: protein: recombinant; tags: N-terminal GST; chain copies: 3; dsDNA, one strand shown
In short: as §1

SPIC = target: T2, SPIC (Homo sapiens, UniProt Q8N5J4 1-248); conditions: protein: recombinant; tags: N-terminal GST; dsDNA, one strand shown
T2 sequence: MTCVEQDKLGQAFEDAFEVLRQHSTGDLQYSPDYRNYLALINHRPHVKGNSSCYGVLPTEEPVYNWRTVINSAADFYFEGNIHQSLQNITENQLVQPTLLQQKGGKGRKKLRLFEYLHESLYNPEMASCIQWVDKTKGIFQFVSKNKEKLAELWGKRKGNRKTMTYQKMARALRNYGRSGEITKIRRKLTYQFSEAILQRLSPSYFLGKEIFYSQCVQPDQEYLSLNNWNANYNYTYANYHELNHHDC
In short: as §1

ELF4 = ELF4 (Homo sapiens, UniProt Q99607 1-663); conditions: protein: recombinant; tags: N-terminal GST; dsDNA, one strand shown
In short: as §1

ELK4 = target: T3, ELK4 (Homo sapiens, UniProt P28324-2 1-405); conditions: protein: recombinant; tags: N-terminal GST; dsDNA, one strand shown
T3 sequence: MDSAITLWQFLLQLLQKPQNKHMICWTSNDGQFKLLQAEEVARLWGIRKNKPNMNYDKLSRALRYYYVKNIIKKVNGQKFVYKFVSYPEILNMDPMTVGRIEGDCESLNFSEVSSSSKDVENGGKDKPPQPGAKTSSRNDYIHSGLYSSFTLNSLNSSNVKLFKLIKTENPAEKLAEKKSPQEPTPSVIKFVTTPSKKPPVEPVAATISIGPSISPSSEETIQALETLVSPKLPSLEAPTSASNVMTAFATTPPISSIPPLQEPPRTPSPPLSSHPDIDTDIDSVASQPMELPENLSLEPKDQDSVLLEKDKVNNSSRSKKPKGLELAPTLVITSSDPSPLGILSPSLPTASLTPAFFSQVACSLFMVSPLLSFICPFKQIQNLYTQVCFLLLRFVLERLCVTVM
In short: as §1

ETV2 = target: T4, ETV2 (Homo sapiens, UniProt O00321 1-342); conditions: protein: recombinant; tags: N-terminal GST; dsDNA, one strand shown
T4 sequence: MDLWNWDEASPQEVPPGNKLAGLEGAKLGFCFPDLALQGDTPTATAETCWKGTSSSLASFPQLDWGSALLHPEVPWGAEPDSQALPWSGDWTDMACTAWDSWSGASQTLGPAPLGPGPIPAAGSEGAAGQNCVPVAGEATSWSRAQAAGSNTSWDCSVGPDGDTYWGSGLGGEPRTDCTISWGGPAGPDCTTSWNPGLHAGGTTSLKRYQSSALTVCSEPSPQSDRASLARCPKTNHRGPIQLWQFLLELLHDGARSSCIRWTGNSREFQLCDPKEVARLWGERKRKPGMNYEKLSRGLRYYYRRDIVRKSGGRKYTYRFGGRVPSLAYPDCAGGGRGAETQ
In short: as §1

ELF3 = target: T5, ELF3 (Homo sapiens, UniProt P78545 1-371); conditions: protein: recombinant; tags: N-terminal GST; dsDNA, one strand shown
T5 sequence: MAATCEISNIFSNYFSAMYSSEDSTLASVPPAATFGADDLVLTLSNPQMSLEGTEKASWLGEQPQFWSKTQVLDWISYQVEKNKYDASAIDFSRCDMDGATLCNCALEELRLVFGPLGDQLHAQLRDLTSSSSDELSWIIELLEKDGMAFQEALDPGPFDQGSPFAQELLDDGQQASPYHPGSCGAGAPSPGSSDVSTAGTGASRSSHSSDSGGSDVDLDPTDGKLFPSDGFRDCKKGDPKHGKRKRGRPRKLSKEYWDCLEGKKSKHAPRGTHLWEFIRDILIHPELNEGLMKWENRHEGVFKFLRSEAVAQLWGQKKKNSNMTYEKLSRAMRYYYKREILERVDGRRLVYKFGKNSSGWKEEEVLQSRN
In short: as §1

CRX = CRX (Homo sapiens, UniProt O43186 1-299); conditions: protein: recombinant; tags: N-terminal GST; dsDNA, one strand shown
In short: as §1

ETV1 = ETV1 (Homo sapiens, UniProt P50549 1-477); conditions: protein: recombinant; tags: N-terminal GST; dsDNA, one strand shown
In short: as §1

CRX, sequence (O43186 whole entry): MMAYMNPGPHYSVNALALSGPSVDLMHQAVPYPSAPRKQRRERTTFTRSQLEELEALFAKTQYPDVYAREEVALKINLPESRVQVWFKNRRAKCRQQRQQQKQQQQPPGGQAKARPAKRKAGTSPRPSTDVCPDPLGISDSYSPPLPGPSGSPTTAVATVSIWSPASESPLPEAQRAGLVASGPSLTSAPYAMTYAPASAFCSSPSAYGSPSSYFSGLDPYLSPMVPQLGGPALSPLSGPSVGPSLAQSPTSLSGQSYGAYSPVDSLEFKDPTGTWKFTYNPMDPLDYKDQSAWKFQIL
ETV1, sequence (P50549 whole entry): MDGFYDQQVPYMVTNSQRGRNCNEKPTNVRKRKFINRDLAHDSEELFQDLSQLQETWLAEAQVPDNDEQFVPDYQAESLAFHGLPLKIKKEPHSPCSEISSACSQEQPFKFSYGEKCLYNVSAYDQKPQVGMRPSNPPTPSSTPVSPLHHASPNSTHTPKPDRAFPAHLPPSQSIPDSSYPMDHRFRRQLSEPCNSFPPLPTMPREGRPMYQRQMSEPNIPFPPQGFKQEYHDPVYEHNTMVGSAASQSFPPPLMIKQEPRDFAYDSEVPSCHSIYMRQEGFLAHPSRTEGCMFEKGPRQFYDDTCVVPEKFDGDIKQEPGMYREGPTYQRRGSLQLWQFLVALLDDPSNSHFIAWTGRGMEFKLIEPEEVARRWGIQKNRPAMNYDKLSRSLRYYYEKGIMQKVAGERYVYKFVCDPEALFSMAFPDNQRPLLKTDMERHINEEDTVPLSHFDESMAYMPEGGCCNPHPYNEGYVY
HSF1, sequence (Q00613 whole entry): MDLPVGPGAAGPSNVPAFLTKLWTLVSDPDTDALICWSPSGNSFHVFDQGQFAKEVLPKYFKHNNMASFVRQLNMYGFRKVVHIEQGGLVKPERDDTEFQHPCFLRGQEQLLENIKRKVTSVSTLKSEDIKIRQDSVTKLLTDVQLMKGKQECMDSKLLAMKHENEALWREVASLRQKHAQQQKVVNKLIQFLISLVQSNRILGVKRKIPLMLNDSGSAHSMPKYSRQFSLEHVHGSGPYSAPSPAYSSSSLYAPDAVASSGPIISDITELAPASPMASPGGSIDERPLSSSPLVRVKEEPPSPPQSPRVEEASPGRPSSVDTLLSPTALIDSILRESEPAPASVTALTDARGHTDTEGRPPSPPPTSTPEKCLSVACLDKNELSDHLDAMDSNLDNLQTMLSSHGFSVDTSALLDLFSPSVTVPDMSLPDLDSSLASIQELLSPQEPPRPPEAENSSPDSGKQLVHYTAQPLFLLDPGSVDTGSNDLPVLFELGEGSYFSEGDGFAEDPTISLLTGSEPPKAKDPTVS
ETV5, sequence (P41161 whole entry): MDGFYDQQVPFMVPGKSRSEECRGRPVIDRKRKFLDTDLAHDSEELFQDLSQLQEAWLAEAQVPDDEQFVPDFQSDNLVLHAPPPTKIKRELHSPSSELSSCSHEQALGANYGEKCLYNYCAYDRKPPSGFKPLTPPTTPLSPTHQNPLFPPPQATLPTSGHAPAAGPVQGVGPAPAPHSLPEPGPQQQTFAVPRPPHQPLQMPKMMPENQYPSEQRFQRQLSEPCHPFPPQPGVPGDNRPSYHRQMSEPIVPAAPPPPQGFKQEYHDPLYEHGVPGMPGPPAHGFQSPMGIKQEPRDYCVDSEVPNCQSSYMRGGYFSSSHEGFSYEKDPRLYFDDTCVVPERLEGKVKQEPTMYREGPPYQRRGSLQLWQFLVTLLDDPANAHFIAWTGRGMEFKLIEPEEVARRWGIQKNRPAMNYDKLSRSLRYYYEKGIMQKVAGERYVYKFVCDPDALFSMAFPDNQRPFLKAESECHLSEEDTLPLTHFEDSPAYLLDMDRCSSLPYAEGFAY
ELF4, sequence (Q99607 whole entry): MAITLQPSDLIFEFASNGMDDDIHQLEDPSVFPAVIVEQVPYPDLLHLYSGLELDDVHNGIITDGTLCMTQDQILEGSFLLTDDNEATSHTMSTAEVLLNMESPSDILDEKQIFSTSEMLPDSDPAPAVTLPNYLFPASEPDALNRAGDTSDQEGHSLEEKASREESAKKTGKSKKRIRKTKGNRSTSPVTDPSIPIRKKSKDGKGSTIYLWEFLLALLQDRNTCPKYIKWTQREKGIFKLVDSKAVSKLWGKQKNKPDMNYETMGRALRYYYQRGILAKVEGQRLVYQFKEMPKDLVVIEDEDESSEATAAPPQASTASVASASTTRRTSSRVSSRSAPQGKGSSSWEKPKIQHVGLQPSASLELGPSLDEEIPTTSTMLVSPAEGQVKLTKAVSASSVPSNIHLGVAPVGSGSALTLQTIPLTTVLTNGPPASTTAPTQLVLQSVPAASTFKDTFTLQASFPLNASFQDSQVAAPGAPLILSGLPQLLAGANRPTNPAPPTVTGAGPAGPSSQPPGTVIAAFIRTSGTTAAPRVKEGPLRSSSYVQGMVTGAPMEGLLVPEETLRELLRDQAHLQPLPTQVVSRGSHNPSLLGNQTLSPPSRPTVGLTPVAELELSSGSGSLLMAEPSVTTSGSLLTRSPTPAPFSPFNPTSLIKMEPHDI

Sequence: TTATCC
- binding signal (FEV): 1.44 fold enrichment (6-mer frequency, TF over GST control)
- binding signal (ETV5): 1.45 fold enrichment (6-mer frequency, TF over GST control)
- binding signal (HSF1): 2.49 fold enrichment (6-mer frequency, TF over GST control)
- binding signal (SPIC): 1.51 fold enrichment (6-mer frequency, TF over GST control)
- binding signal (ELF4): 1.33 fold enrichment (6-mer frequency, TF over GST control)
- binding signal (ELK4): 1.45 fold enrichment (6-mer frequency, TF over GST control)
- binding signal (ETV2): 1.61 fold enrichment (6-mer frequency, TF over GST control)
- binding signal (ELF3): 1.41 fold enrichment (6-mer frequency, TF over GST control)
- binding signal (CRX): 3.97 fold enrichment (6-mer frequency, TF over GST control)
- binding signal (ETV1): 1.27 fold enrichment (6-mer frequency, TF over GST control)
